{"source": "PubChem BioAssay AID429", "about": "(Emory University Molecular Libraries Screening Center, 2006)", "note": "The whole screen tested about 64,000 compounds, of which about 220 (0.34%) were called active.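 Rule for the calls: active = inhibition above 50%; inactive = the rest.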 Shown is part of a subset that was picked to be rich in actives.", "data": [{"molecular_target": "Heat shock protein HSP 90-alpha (Homo sapiens) (UniProt P07900)", "test": "tumor Hsp90 inhibitors, primary screen, cell lysate, fluorescence polarization, NCI-N417 lysate (AID 429);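 note: 0% = tracer plus lysate wells and 100% = tracer alone without lysate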", "conditions": "NCI-N417 lysate Hsp90, Cy3B-geldanamycin FP displacement; at 30 µM; hits give high values", "values": [{"smiles": "C=CC1(C)CC(=O)C2(O)C(C)(O1)C(OC(C)=O)C(O)C1C(C)(C)CCC(O)C12C", "note": "(stereo not given)", "inhibition": "-0.45% (inactive)"}, {"smiles": "Cc1noc(C)c1C(=O)NC(C)c1ccc2c(c1)OCO2", "note": "(stereo not given)", "inhibition": "-9.41% (inactive)"}, {"smiles": "CC(C)(C)c1ccc(NC(=O)NCc2ccco2)cc1", "inhibition": "-5.65% (inactive)"}, {"smiles": "CCOc1cc(CO)ccc1OCC(=O)N1CCCCC1", "inhibition": "1.83% (inactive)"}, {"smiles": "COc1cccc(C2/C(=C(/O)c3ccc(F)cc3)C(=O)C(=O)N2CCN(C)C)c1", "note": "(stereo not given)", "inhibition": "-1.56% (inactive)"}, {"smiles": "Cc1ccc(C(=O)Nc2nnc(-c3cccs3)s2)cc1C", "inhibition": "-0.3% (inactive)"}, {"smiles": "CCN(CC)Cc1c(C(=O)OC)nnn1-c1nonc1N", "inhibition": "-0.51% (inactive)"}, {"smiles": "Cc1cc(C)c2nc(N3CCCC3)c(C#N)cc2c1", "inhibition": "4.01% (inactive)"}, {"smiles": "O=C(CCN1C(=O)c2ccccc2C1=O)NCCN1CCOCC1", "inhibition": "-1.37% (inactive)"}, {"smiles": "O=C(c1ccco1)N1CCN=C1SCc1cccc(Cl)c1", "inhibition": "-5.15% (inactive)"}, {"smiles": "Cc1ccc(C)c(N(CC(=O)NCc2ccco2)C(=O)CCC(=O)Nc2ccccn2)c1", "inhibition": "-5.16% (inactive)"}, {"smiles": "O=C(CN(c1ccc2c(c1)OCCO2)S(=O)(=O)c1ccccc1)Nc1ccc2c(c1)OCO2", "inhibition": "31.2% (inactive)"}, {"smiles": "Cc1coc2c(O)cc3c(c12)OC1(N2CCCCC2)C(=O)NCCCC31", "note": "(stereo not given)", "inhibition": "96.8% (active)"}, {"smiles": "CC1Cc2ccccc2N1C(=O)CSc1nnc(-c2ccc(S(=O)(=O)N3CCCCC3)cc2)o1", "note": "(stereo not given)", "inhibition": "-0.41% (inactive)"}, {"smiles": "CCOC(=O)/C=c1\\s/c(=C\\c2ccccc2OC)c(=O)n1CC(=O)N1CCOCC1", "inhibition": "-5.13% (inactive)"}, {"smiles": "CC1OC2C(OC1C)N(S(C)(=O)=O)CCN2S(C)(=O)=O", "note": "(stereo not given)", "inhibition": "-2.81% (inactive)"}, {"smiles": "Nc1ccc2c3c(cccc13)C(=O)NC2=O", "inhibition": "7.71% (inactive)"}, {"smiles": "O=C(OCC(=O)c1cccs1)C1=COCCO1", "inhibition": "-6.24% (inactive)"}, {"smiles": "CCN(CC)S(=O)(=O)c1cccc(C(=O)Nc2cc(C)nn2-c2nc(C)cc(C)n2)c1", "inhibition": "-2.41% (inactive)"}, {"smiles": "Cn1c(=O)c2c(nc(SCC(=O)Nc3ccccc3N3CCCCC3)n2C)n(C)c1=O", "inhibition": "-1.91% (inactive)"}, {"smiles": "CCOC(=O)N1CCN(C(=O)c2nn(-c3ccc(C)cc3)c(=O)c3c2c2ccccc2n3C)CC1", "inhibition": "-3.87% (inactive)"}, {"smiles": "COc1cc(OC)cc(-c2nc3nc(C)c(CCC(=O)NCc4ccco4)c(C)n3n2)c1", "inhibition": "1.84% (inactive)"}, {"smiles": "O=C1C=C(NCCNc2c(F)c(F)c(CO)c(F)c2F)CCC1", "inhibition": "-1.66% (inactive)"}, {"smiles": "O=C1[C@@H]2C(Cc3ccc(O)cc3)NC3(C(=O)Nc4ccc(F)cc43)[C@@H]2C(=O)N1c1ccc(F)cc1", "note": "(stereo not given in full)", "inhibition": "-5.22% (inactive)"}, {"smiles": "COc1cc(NCS(=O)(=O)c2ccc(C)cc2)c2ncccc2c1", "inhibition": "-1.2% (inactive)"}, {"smiles": "O=c1cc(CSc2ccc(Cl)cc2)nc(N2CCOCC2)[nH]1", "inhibition": "-2.37% (inactive)"}, {"smiles": "CC(C)(C)NCC(O)COc1cccc2[nH]c(=O)[nH]c12", "note": "(stereo not given)", "inhibition": "-2.65% (inactive)"}, {"smiles": "Cc1ccc2[nH]c3c(c2c1)CN(C(=O)CN1CCN(c2ccccc2)CC1)CC3", "inhibition": "92.3% (active)"}, {"smiles": "C=CCn1c(N)c(S(=O)(=O)c2cccs2)c2nc3ccccc3nc21", "inhibition": "-4.06% (inactive)"}, {"smiles": "CS(=O)(=O)c1ccc2nc(NC(=O)CN3CCCCCC3)sc2c1", "inhibition": "-0.64% (inactive)"}]}]}
